Data: PubChem BioAssay AID2253 (Southern Research Specialized Biocontainment Screening …, 2010)
About 1,300 (59%) of roughly 2,200 compounds were called active. So high a share suggests a set chosen from earlier hits. Only a sample is shown. Entries with a potency or affinity are not part of this list. Values without a mark were called inactive. No rule for the calls is given here.

assay: human monocytic cell viability reduction – S. typhimurium screen hits, cytotoxicity control for Salmonella PhoP regulon inhibitors, dose response (AID 2253); details: THP-1 viability, CellTiter-Glo luminescence, 72 h; series mostly up to 50 µM; viability: at the top concentration

SMILES | viability
Oc1ccccc1-c1nc(/C=C/c2ccccc2)nn1-c1ccccc1 | 81.1%
CCn1cc(C(=O)O)c(=O)c2cnc(N3CCNCC3)nc21 | 96.9%
N#Cc1c(N)n[nH]c1-c1cc2c([nH]1)CCCC2 | 85.7%
O=C(CSc1ccc(Cl)cc1)Nc1ccccc1N1CCN(C(=O)c2ccc(Cl)cc2)CC1 | 92.9%
O=C(CCN1C(=O)C2C3C=CC(C3)C2C1=O)N1CCN(c2cccc(Cl)c2)CC1 (stereo unspecified) | 82.6%
CN(C(=O)c1cccc(C#N)c1)c1nnc(-c2cnccn2)s1 | 96%
NC(=O)N1OCC2COc3ccc4ccccc4c3C21 (stereo unspecified) | 96.9%
COc1c(N2CCN[C@H](C)C2)c(F)cc2c(=O)c(C(=O)O)cn(C3CC3)c12 | 95.7%
COC(=O)c1sccc1NC(=O)c1csc2c1CCCC2 | 82.9%
CC(=O)Oc1c2occc2cc2ccc(=O)oc12 | 91.6%
COc1cc(C2Nc3cccc4cccc(c34)N2)cc(OC)c1OC(C)=O | 90%
CCOc1ccc2nc(COC(=O)c3ccco3)c(C(C)=O)[n+]([O-])c2c1 | 90.3%
CC1=CC(C)(C)n2c(O)c(C3=NC(=S)NC3=O)c3cc(OC(=O)c4cccc5ccccc45)cc1c32 | 90.9%
Cc1nc(-c2ccccn2)sc1C(=O)Nc1ccc(F)cc1F | 91.3%
COC(=O)c1cn(C(=O)c2cccs2)c2ccccc12 | 84.2%
Cc1c(NS(=O)(=O)c2ccccc2)c(=O)n(-c2ccccc2)n1C | 103%
Cc1cc2cc(CNS(=O)(=O)c3ccc4ccccc4c3)ccc2n1C | 93.5%
C=CCSc1ncnc2sc(C)c(C)c12 | 90.1%
c1ccn2c(CNc3ncnc4sccc34)nnc2c1 | 97.4%

SMILES | viability
N/C(=N\OC(=O)c1cccs1)C1(c2ccc(Cl)cc2Cl)CC1 | 96.5%
COc1ccc(C(C)=O)c2c(O)cccc12 | 80.5%
Cc1ccc(C2NNC(=O)C2NC(=O)c2ccccc2)cc1 (stereo unspecified) | 95.8%
Cc1ccc(S(=O)(=O)NNC(=O)c2ccc(O)cc2)cc1 | 80.1%
Nc1nnc(-c2cccc(Cl)c2Cl)c(N)n1 | 90.1%
CCn1cc(C(=O)O)c(=O)c2cc3c(cc21)OCO3 | 100%
CCCn1c(N)c(C(=O)COC(=O)c2c(C)noc2C)c(=O)n(C)c1=O | 81%
Cc1ccccc1-n1c(=O)c2ccccc2n2cnnc12 | 98.5%
O=C(O)Cn1cc(C(=O)c2ccco2)c2ccccc21 | 102%
Cc1cc(C(=O)COC(=O)CNC(=O)c2ccco2)c(C)n1Cc1ccco1 | 90.9%
COc1ccc(N2CCN(C(=O)C3CCCO3)CC2)cc1 (stereo unspecified) | 91.3%
Cc1ccc(C)n1-c1cccc(N)c1 | 95.7%
N/C(=N\OC(=O)c1ccc(F)cc1)c1nonc1N | 82.5%
CC(=O)N/N=C/c1ccc(OCCOc2ccc(Br)cc2)cc1 | 103%
Cc1cc(C(=O)N/N=C/c2ccc[nH]2)no1 | 98.2%
CCOC(=O)C1=C(C)N(CCO)C(=O)NC1c1cccc(O)c1 (stereo unspecified) | 93.5%
Cc1cc(C)n(-c2ccc(C(=O)OCC(=O)Nc3ccc([N+](=O)[O-])cc3)cc2)n1 | 83.8%
C=CCNC(=O)CC(=O)N/N=C/c1ccc(C(=O)OC)cc1 | 93.1%
Cc1ccc(/C=N/NC(=O)Cn2cnc3ccccc32)o1 | 81.5%

SMILES | viability
COc1ccc(OC)c(C(C(=O)NCc2ccco2)N(C(=O)Cn2nnc3ccccc32)C(C)C)c1 (stereo unspecified) | 86.7%
O=C(C1CCN(C2CC(=O)N(Cc3ccccc3)C2=O)CC1)N1CCCCCC1 (stereo unspecified) | 110%
Cc1ccc(S(=O)(=O)N2C(=O)CCC2C(=O)N2CCN(C)CC2)cc1 (stereo unspecified) | 80.2% [at 25 µM]
CCn1cc(C(=O)NCCCN(C)C)c(=O)c2cc(F)c(N3CCN(C)CC3)cc21 | 90.6%
Cc1cccc(-n2nc3c(c2NC(=O)c2ccco2)CSC3)c1C | 92.4%
CC(=O)Nc1ccc(-n2nnnc2SCC(=O)Nc2cccc(NC(=O)c3ccco3)c2)cc1 | 95%
O=C(Nc1cccc(-c2cn3cccnc3n2)c1)c1ccco1 | 82.7%
O=C(NC1CCCCC1)n1c(=O)oc2ccc(Cl)cc21 | 83.7%
Cc1ccc(C(=O)C(OC(=O)COc2ccccc2C)c2ccccc2)cc1 (stereo unspecified) | 93%
Cc1ccc(C(=O)N2CC3(C(C)C)CN(C(=O)c4ccc(C)cc4)CC(C(C)C)(C2)C3=O)cc1 | 104%
COC(=O)c1cc(C#N)c(Oc2ccc(F)cc2)nc1C | 97.7%
Nc1nc(Nc2ccc(Cl)cc2)n[nH]1 | 95.1%
COC(=O)CSc1nc(SCc2ccccc2Cl)nc2c1CCCC2 | 107%
CCCCn1nnnc1NCc1cc(OC)c(OC)cc1OC | 100%
CCCCCNS(=O)(=O)c1cc(C)ccc1OC | 83.1%
COc1ccc(C(C)C)cc1S(=O)(=O)Nc1ccc(Cl)cn1 | 84.3% [at 25 µM]
C=CCNC(=O)C(=O)NN=C1CCN(C)CC1 | 101%
COc1ccc(N2CCN(C(=O)Nc3ccc(S(=O)(=O)N(C)C)cc3)CC2)cc1 | 107%
